# Experimental data: ChEMBL document CHEMBL4513216, “Probing the Open Global Health Chemical Diversity Library for Multistage-Active Starting Points for Next-Generation Antimalarials” (ACS Infect Dis, 2020)
# Screen size: about 69,000 compounds; about 8,600 (12%) showed an effect of 50% or more. This excerpt belongs to a sample that is enriched for strong results.
# System: Plasmodium berghei
# Assay: Screen against P. berghei liver stage (PbLuc), transformed with Luciferase, at 10uM
# Assay type: functional, HepG2
# Settings: tested at 10 uM
row,SMILES,INHIBITION
1,COCCN(C)C(=O)c1ccccc1-n1cccn1,63.8%
2,CC(C)c1nc(CCn2cncn2)n(-c2ccc3c(c2)OCCO3)n1,3.96%
3,Cc1occc1C(=O)N1CC[C@H]2C[C@@H](c3nnc(C4CC4)o3)O[C@@H]2C1,68.4%
4,COC(=O)CCN(C)C(=O)c1ccc(-c2cscn2)cc1,67.3%
5,COc1cc(CNc2cnn(C(C)(C)C)c(=O)c2Cl)ccn1,70.6%
6,CCn1ncc(NC(=O)CCn2ncc3c(Cl)cccc32)c1C,9.32%
7,O=C(c1cccnc1)N1CCOC2(COCCN(c3cncnc3)C2)C1 (stereo not given),-2.41%
8,c1ccc(NCc2cn3c(n2)CN(Cc2cccs2)CC3)nc1,26.5%
9,CCC(C)NC(=O)Nc1cccc(OCC#N)c1 (stereo not given),5.29%
10,Cc1oc(C(=O)O)cc1S(=O)(=O)Nc1cc(Br)ccc1F,-0.96%
11,CNC(=O)c1cccc(C2CNCCN2C(=O)c2ccn(C)n2)c1 (stereo not given),33.7%
12,CCOc1ccc(C(=O)N(Cc2cnn(C)c2)C(C)C)cc1OCC,27.8%
13,CC(C)(C)CC1CCCN1Cc1nc(-c2ccco2)no1 (stereo not given),76.2%
14,Cc1cc(C(=O)N2C[C@@H]3CC[C@H]2CN(Cc2ccccn2)C3)nc(N)n1,4.59%
15,O=C(C1CCCCC1)N1CCC2(COc3ncccc3S(=O)(=O)N2)C1 (stereo not given),50.7%
16,Cc1ccc(C(=O)NCC(C)Cn2cccn2)c(=O)[nH]1 (stereo not given),58.5%
17,Cc1cccc(CN2CCc3nnc(CO)n3CC2)n1,27.4%
18,Cc1cc(N2CCN(Cc3cn(C)nc3C)CC2)cc(C2CCNC2)n1 (stereo not given),18.225%
19,CC(c1nc(C2CC2)no1)N(C)Cc1ccc(C#N)cc1 (stereo not given),-4.4%
20,Cc1nc(C)n(CC2CN(Cc3cc(C#N)ccc3F)CCO2)n1 (stereo not given),51.1%
21,Oc1cc(-c2ccccn2)nc(C2CCN(Cc3ccncc3)CC2)n1,-44.8%
22,CCc1c(C)sc2c1c(N)nc(=O)n2CCN(C)C,-14.2%
23,CCn1nc2c(cc1=O)CN(Cc1nc(-c3cccnc3)no1)CC2,-56.575%
24,CC1Cc2ccccc2N1C(=O)Cn1nc(-c2cccs2)cc(N)c1=O (stereo not given),18.3%
25,NS(=O)(=O)c1ccc(NC(=O)CSc2ccc3c(c2)CCC3)cc1,66.8%
26,C1CCC(CNC2CCCN(Cc3noc(C4CC4)n3)C2)C1 (stereo not given),7.43%
27,O=C(NCC1CC1)C1CCC2(CCN(C(=O)c3cccs3)CC2)O1 (stereo not given),-14.7%
28,CNC(=O)NCC(CO)Cc1ccccc1OC(F)(F)F (stereo not given),16%

row,SMILES,INHIBITION
1,COc1ccc2c(c1)CCCN(CC(=O)NCC1CCCO1)C2 (stereo not given),39.6%
2,Cc1ncc2c(n1)CN(CCCc1ccccc1)CC2,-21.8%
3,Cc1cnc(-c2nc(O)c3c(n2)CN(C(=O)C2CC2)CC3)cn1,9.98%
4,Cc1nc(CN2CCCn3cnc(COCC4CC4)c3C2)cs1,4.02%
5,CCN(CC)c1ncccc1CNCc1ccc(-c2ccn[nH]2)s1,27.6%
6,O=C(CCCOc1ccc(F)cc1F)N1CCCC(n2cccn2)C1 (stereo not given),11.4%
7,Cc1nc(CNC(=O)N(Cc2ccccc2)CC(C)(C)O)oc1C,28.6%
8,CN(C)CC(=O)N1CCc2ncnc(-c3ccoc3)c2CC1,23.1%
9,COc1ncccc1NC(=O)N(C1CC1)C(C)C(C)C (stereo not given),31.3%
10,CC(C)N(C)Cc1cn2c(n1)CN(C(=O)Cc1ccccc1)CC2,72.3%
11,COc1cc(OC)cc(-c2cc(CN)nc3ccnn23)c1,-18.2%
12,CCc1c(C)nc2ccccc2c1N1CCC(O)CC1,24.4%
13,CCNC(=O)C1CCN(Cc2ccc(C(=O)Nc3cnns3)cc2)C1 (stereo not given),12.2%
14,O=C(c1cccc2ncccc12)N1CCCC(n2ccnc2)C1 (stereo not given),27.72%
15,c1csc(N2CCCN(c3nccn4cnnc34)CC2)n1,-27.8%
16,O=C(O)CCc1cc2n(n1)CCCN(C(=O)c1ccc3cc[nH]c3c1)C2,8.47%
17,COCCCN(Cc1ccncc1)c1cc(C)ncn1,10%
18,COc1ccccc1C(C)(C)NC(=O)NC1CCC(O)CC1 (stereo not given),-30.3%
19,Cc1ccc(C(=O)N2C[C@H]3CCC[C@@]3(COCC3CCOCC3)C2)o1,62.5%
20,Cc1cc(C)c2nc(CN3CCC(CN)CC3)cc(O)c2c1,34.9%
21,CCc1nccn1C1CCCN(C(=O)c2ccn(-c3ccccc3)n2)C1 (stereo not given),52.2%
22,CC(NCCCc1cnn(C)c1)c1ccc(Br)s1 (stereo not given),45.7%
23,O=c1[nH]nc2c(S(=O)(=O)N3CCCC3)cccn12,6.12%
24,CCNc1cc2c(nn1)CCN(C(=O)c1cccc(CSC)c1)C2,37.3%
25,O=C(COc1coc(CN2CCCCC2)cc1=O)NCc1ccccc1,9.48%
26,CN(Cc1ccsc1)C(=O)Nc1ccc(N(C)C)nc1,33.8%
27,COc1ccc(CN2CCC3(CCN(c4cccnc4)C3=O)C2)cc1 (stereo not given),8.67%
